From the supplement of paper PMC6522484
± gives the standard deviation of the averaged measurements.

Tests used:
[1] = system: DLD1; experiment: cell viability (CellTiter-Glo) relative to plate median (fraction of plate median); higher = more viable cells; details: 5 µM; treatment time 24 h; reporter: 7TFP
How it was run: (§1)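 Colorectal cancer lines with stably integrated lentiviral TCF/Wnt firefly luciferase reporters received library compounds at a final 5 µM, 24 h after seeding into 384-well plates, for a 24 h exposure. Reported figures are plate-median-normalised firefly luciferase or CellTiterGlo luminescence per well. They average two independent replicates.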

[2] = system: HCT116; experiment: as above; details: 5 µM; treatment time 24 h; reporter: TCF4/Wnt
How it was run: as §1

[3] = system: SW480; experiment: as above; details: 5 µM; treatment time 24 h; reporter: 7TFP
How it was run: as §1

[4] = system: DLD1; experiment: TCF/Wnt firefly luciferase reporter signal relative to plate median (fraction of plate median); higher = higher Wnt reporter signal; details: 5 µM; treatment time 24 h; reporter: 7TFP
How it was run: as §1

[5] = system: SW480; experiment: as above; details: 5 µM; treatment time 24 h; reporter: 7TFP
How it was run: as §1

[6] = system: DLD1; experiment: TCF/Wnt firefly luciferase reporter signal relative to plate median (fraction of plate median); higher = higher Wnt reporter signal; details: 10 µM, treatment time 24 h
How it was run: (§2)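 Kinase inhibitor library compounds were added at a final 10 µM for 24 h to colorectal cancer cells in 384-well plates, 24 h after seeding. The cells stably expressed lentiviral TCF/Wnt firefly luciferase reporters. Firefly luciferase and CellTiterGlo luminescence came from parallel plates, and each well was normalised to its plate median (webcellHTS2, additive, untransformed), averaged over two independent replicates.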

[7] = system: HCT116; experiment: as above; details: 10 µM; treatment time 24 h; reporter: TCF4/Wnt
How it was run: as §2

[8] = system: SW480; experiment: as above; details: 10 µM; treatment time 24 h; reporter: 7TFP
How it was run: as §2

Structure (SMILES)	cell viability [1]	cell viability [2]	cell viability [3]	TCF/Wnt firefly luciferase reporter signal [4]	TCF/Wnt firefly luciferase reporter signal [5]	TCF/Wnt firefly luciferase reporter signal ([6]; reporter: 7TFP)	TCF/Wnt firefly luciferase reporter signal ([6]; reporter: TCF4/Wnt)	TCF/Wnt firefly luciferase reporter signal [7]	TCF/Wnt firefly luciferase reporter signal [8]
CCC[C@@H]1C[C@@H](C(=O)N[C@@H]([C@H]2O[C@H](SC)[C@H](O)[C@@H](O)[C@H]2O)[C@H](C)Cl)N(C)C1	0.966 ± 0.15	1 ± 0.042	1.07 ± 0.057	0.907 ± 0.028	1.04 ± 0.028	–	–	–	–
CO[C@H]1C[C@H](O[C@@H]2/C(C)=C/C[C@@H]3C[C@@H](C[C@]4(CC[C@H](C)[C@@H](C5CCCCC5)O4)O3)OC(=O)[C@@H]3C=C(C)/C(=N/O)[C@H]4OC/C(=C\C=C\[C@@H]2C)[C@]43O)O[C@@H](C)[C@@H]1O	0.919 ± 0.021	0.962 ± 0.038	0.962 ± 0.037	1.05 ± 0.021	1.08 ± 0.035	–	–	–	–
c1coc(CNc2ncnc3[nH]cnc23)c1	0.913 ± 0.09	0.845 ± 0.17	0.958 ± 0.04	0.996 ± 0.1	1.04 ± 0.042	–	–	–	–
CN[C@H](CC(C)C)C(=O)N[C@H]1C(=O)N[C@@H](CC(N)=O)C(=O)N[C@H]2C(=O)N[C@H]3C(=O)N[C@H](C(=O)N[C@H](C(=O)O)c4cc(O)cc(O)c4-c4cc3ccc4O)[C@H](O)c3ccc(c(Cl)c3)Oc3cc2cc(c3O[C@@H]2O[C@H](CO)[C@@H](O)[C@H](O)[C@H]2O[C@H]2C[C@](C)(N)[C@H](O)[C@H](C)O2)Oc2ccc(cc2Cl)[C@H]1O	1.08 ± 0.11	1.01 ± 0.014	0.979 ± 0.012	1.09 ± 0.057	1.02 ± 0.035	–	–	–	–
COC(=O)c1c(OC)cc2c(c1C)Oc1c(Cl)c(OC(C)=O)c(Cl)c(C)c1C(=O)O2	0.935 ± 0.028	1.02 ± 0.088	0.9875 ± 0.0064	1.03 ± 0.042	0.968 ± 0.02	–	–	–	–
C=CCc1ccc(O)c(OC)c1	0.978 ± 0.013	1.07 ± 0.16	0.943 ± 0.063	1.06 ± 0.12	1.09 ± 0.078	–	–	–	–
CC(=O)O[C@@H]1C[C@H]2C(C)(C)[C@H](O)C[C@H](O)[C@]2(C)[C@H]2CC[C@@]3(C)[C@H](c4ccoc4)OC(=O)[C@H]4O[C@]43[C@@]21C	0.9065 ± 0.005	0.942 ± 0.012	0.977 ± 0.0014	1 ± 0.11	0.892 ± 0.033	–	–	–	–
N=C(N)NC(=O)c1nc(Cl)c(N)nc1N	0.963 ± 0.067	0.988 ± 0.046	1.01 ± 0.057	0.937 ± 0.024	1 ± 0.084	–	–	–	–
CN[C@@H]1[C@@H](O)[C@@H](O[C@@H]2[C@@H](O)[C@H](O[C@H]3OC(CN)=CC[C@H]3N)[C@@H](N)C[C@H]2N)OC[C@]1(C)O	1.04	0.9635 ± 0.0092	1.07 ± 0.042	0.933 ± 0.17	0.97 ± 0.085	–	–	–	–
Cc1cccc(C)c1OCC(C)N (centres undefined)	0.988 ± 0.059	0.983 ± 0.12	1.06	1.19 ± 0.078	1.05 ± 0.1	–	–	–	–
Nc1ccc(S(=O)(=O)Nc2ccccn2)cc1	0.971 ± 0.11	0.949 ± 0.067	0.981 ± 0.055	1.12 ± 0.028	0.915 ± 0.076	–	–	–	–
CO[C@@]1(NC(=O)C(C(=O)O)c2ccc(O)cc2)C(=O)N2C(C(=O)O)=C(CSc3nnnn3C)CO[C@@H]21 (some centres undefined)	1.06	1.02 ± 0.021	1.07	0.962 ± 0.097	1.06 ± 0.035	–	–	–	–
O=C1c2ccccc2C(=O)c2c(Cl)cccc21 [Chloro-Anthraquinone]	1.01 ± 0.027	0.993 ± 0.024	0.974 ± 0.017	1.03 ± 0.16	0.944 ± 0.14	–	–	–	–
Cn1ccnc1S	0.997 ± 0.047	1.04 ± 0.021	0.981 ± 0.021	0.988 ± 0.088	0.95 ± 0.071	–	–	–	–
CCOC(=O)c1ccc(N)cc1	1 ± 0.05	0.903 ± 0.076	1.005 ± 0.0071	0.9395 ± 0.0092	0.897 ± 0.09	–	–	–	–
C=CCc1ccc(OC(=O)c2ccccc2)c(OC)c1	1.02 ± 0.14	1.07 ± 0.05	1.02 ± 0.063	1.22 ± 0.014	1 ± 0.14	–	–	–	–
COc1cc(/C=C/C(=O)CC(=O)/C=C/c2ccc(O)c(OC)c2)ccc1O	1.02 ± 0.061	1.02 ± 0.093	1.05 ± 0.014	1.13 ± 0.14	0.982 ± 0.14	–	–	–	–
O=C(O)CN1C(=O)c2cccc3cccc(c23)C1=O	0.996 ± 0.034	0.967 ± 0.017	1.005 ± 0.0071	0.964 ± 0.12	1.09 ± 0.042	–	–	–	–

Structure (SMILES)	cell viability [1]	cell viability [2]	cell viability [3]	TCF/Wnt firefly luciferase reporter signal [4]	TCF/Wnt firefly luciferase reporter signal [5]	TCF/Wnt firefly luciferase reporter signal ([6]; reporter: 7TFP)	TCF/Wnt firefly luciferase reporter signal ([6]; reporter: TCF4/Wnt)	TCF/Wnt firefly luciferase reporter signal [7]	TCF/Wnt firefly luciferase reporter signal [8]
CC1=C(/C=C/C(C)=C/C=C/C(C)=C/C=C/C=C(C)/C=C/C=C(C)/C=C/C2=C(C)CCCC2(C)C)C(C)(C)CCC1 [beta-CAROTENE]	0.966 ± 0.0042	1 ± 0.064	0.984 ± 0.0014	0.932 ± 0.018	0.983 ± 0.052	–	–	–	–
COc1ccc2[nH]cc(CCNC(C)=O)c2c1	0.961 ± 0.0071	1.11 ± 0.05	0.974 ± 0.052	0.967 ± 0.046	0.983 ± 0.095	–	–	–	–
CCCc1cc(C(N)=S)ccn1	0.972 ± 0.022	1.05 ± 0.021	0.976 ± 0.063	1.015 ± 0.0071	1.04 ± 0.021	–	–	–	–
CC(=O)[C@H]1CC[C@H]2[C@@H]3CC=C4C[C@@H](O)CC[C@]4(C)[C@H]3CC[C@]12C	1.07 ± 0.028	0.941 ± 0.023	0.956 ± 0.028	1.1 ± 0.05	1.19 ± 0.014	–	–	–	–
Cc1cc(CC(=O)O)n(C)c1C(=O)c1ccc(Cl)cc1	1.07 ± 0.035	0.999 ± 0.03	1.05	1.12 ± 0.24	0.97 ± 0.13	–	–	–	–
CO[C@H]1C[C@H](O[C@H]2[C@H](C)[C@@H](O[C@@H]3O[C@H](C)C[C@H](N(C)C)[C@H]3O)[C@@H](C)C[C@@]3(CO3)C(=O)[C@H](C)[C@@H](O)[C@@H](C)[C@@H](C)OC(=O)[C@@H]2C)O[C@@H](C)[C@@H]1O	0.97 ± 0.0028	0.91 ± 0.087	0.915 ± 0.05	0.869 ± 0.05	1.05 ± 0.1	–	–	–	–
N[C@@H](CSCSC[C@H](N)C(=O)O)C(=O)O	0.966 ± 0.013	0.915 ± 0.022	0.9935 ± 0.0092	1.05 ± 0.014	0.934 ± 0.048	–	–	–	–
COc1ccc(/C=C/C(=O)O)cc1OC	1.02 ± 0.045	1.06 ± 0.16	0.951 ± 0.083	1.01 ± 0.021	0.984 ± 0.021	–	–	–	–
COc1cc(C2Oc3cc([C@H]4Oc5cc(O)cc(O)c5C(=O)[C@@H]4O)ccc3OC2CO)ccc1O (some centres undefined)	1.09 ± 0.042	1.12 ± 0.16	1.02 ± 0.014	0.993 ± 0.081	0.967 ± 0.2	–	–	–	–
CC[C@H](/C=C/[C@@H](C)[C@H]1CC[C@H]2[C@@H]3CCC4=CC(=O)CC[C@]4(C)[C@H]3CC[C@]12C)C(C)C	0.999 ± 0.087	0.976 ± 0.18	1.02 ± 0.041	1.05	1.06 ± 0.028	–	–	–	–
CC(=O)O[C@]1(C(C)=O)CC[C@H]2[C@@H]3C=C(C)C4=CC(=O)CC[C@]4(C)[C@H]3CC[C@@]21C	0.988 ± 0.088	0.971 ± 0.037	0.984 ± 0.037	1.03 ± 0.086	1 ± 0.04	–	–	–	–
CC(=O)Nc1ccc(S(=O)(=O)c2ccc(NC(C)=O)cc2)cc1	0.966 ± 0.1	0.94 ± 0.012	0.931 ± 0.012	1.09 ± 0.035	1.05 ± 0.042	–	–	–	–
COc1ccc2c(c1OC)OC[C@@H](c1ccc(OC)c(OC)c1OC)C2	1.01 ± 0.069	1.1 ± 0.099	1.06 ± 0.035	1.04 ± 0.09	0.961 ± 0.055	–	–	–	–
O=C1O[C@H](CO)[C@@H](O)[C@H](O)[C@H]1O	1.005 ± 0.0071	1.035 ± 0.0071	1.085 ± 0.0071	0.949 ± 0.051	0.945 ± 0.13	–	–	–	–
C=C1C2CC[C@@]3(C)[C@H](c4ccoc4)OC(=O)C[C@]13O[C@H]1CC(O)C(C)(C)C(CC(=O)OC)[C@@]21C (stereo partly drawn) [3alpha-HYDROXY-3-DEOXYANGOLENSIC ACID METHYL ESTER]	1.01 ± 0.049	0.943 ± 0.081	1.02 ± 0.059	1.05 ± 0.05	0.968 ± 0.06	–	–	–	–
O=C(CCCCCCCCCCCCC1CCCC1)Nc1ccc(S(=O)(=O)c2ccc(NC(=O)CCCCCCCCCCCCC3CCCC3)cc2)cc1	1.02 ± 0.062	1.04 ± 0.087	1.03 ± 0.028	1.01 ± 0.12	1 ± 0.036	–	–	–	–
Cc1ccccc1-n1c(Cn2nc(-c3cccc(O)c3)c3c(N)ncnc32)nc2cccc(C)c2c1=O	–	–	–	–	–	1.07 ± 0.042	0.89 ± 0.021	0.841 ± 0.44	1.07 ± 0.12
